Several values for one entry are separate records, joined by “and”; a condition that tells them apart may be missing. Equal values may be shown once. Out of some 140,000 compounds screened, about 80 (0.06%) were called active. Rule as the data show it: active = displacement above about 50%; inactive = the rest. Shown is part of a subset that was picked to be rich in actives. The source holds several records for some structures; these can differ, active in one and inactive in another.
These compounds were tested against Heat shock 70 kDa protein 1A (Homo sapiens) (UniProt P0DMV8) (assay: Hsp70 inhibitors, probe displacement, primary screen, biochemical, fluorescence polarization (AID 583;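 also: plate controls were vehicle for no effect and reference ligand for full effect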)). Settings: mP, at 20 µM, stronger effect = higher value.
Heat shock 70 kDa protein 1A (Homo sapiens), sequence (P0DMV8 whole entry, looked up): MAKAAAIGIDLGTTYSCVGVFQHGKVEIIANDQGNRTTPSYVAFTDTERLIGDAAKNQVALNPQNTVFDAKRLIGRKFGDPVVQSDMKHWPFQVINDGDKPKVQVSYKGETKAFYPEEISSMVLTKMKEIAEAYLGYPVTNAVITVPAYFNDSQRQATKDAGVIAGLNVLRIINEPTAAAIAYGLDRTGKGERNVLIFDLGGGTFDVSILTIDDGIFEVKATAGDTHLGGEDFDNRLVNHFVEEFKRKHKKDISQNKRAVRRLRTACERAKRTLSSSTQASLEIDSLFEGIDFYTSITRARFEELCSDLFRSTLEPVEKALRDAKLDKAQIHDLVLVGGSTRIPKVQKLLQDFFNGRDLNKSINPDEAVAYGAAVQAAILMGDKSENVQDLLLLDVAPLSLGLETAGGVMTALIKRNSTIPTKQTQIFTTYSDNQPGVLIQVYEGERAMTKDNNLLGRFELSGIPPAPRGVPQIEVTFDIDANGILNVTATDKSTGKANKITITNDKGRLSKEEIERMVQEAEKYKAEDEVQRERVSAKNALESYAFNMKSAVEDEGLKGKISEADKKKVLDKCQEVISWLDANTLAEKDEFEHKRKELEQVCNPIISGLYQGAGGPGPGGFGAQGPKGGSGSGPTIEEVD
With `CC(=NCCCn1ccnc1)c1c(-c2ccccc2)[nH]n(-c2nc3ccccc3s2)c1=O` the displacement was 0.5% (inactive).
`N/C(=N\OC(=O)c1cccc(Br)c1)c1cccnc1` was tested, and the displacement was 1.1% (inactive).
With `O=C1NC(=S)N/C1=C/c1ccc(-c2cc([N+](=O)[O-])ccc2Cl)o1` the displacement was 17.3% (inactive).
For `O=C(O)c1cccc(N2C(=O)c3ccc4c5c(ccc(c35)C2=O)CC4)c1`, the displacement was 70% (active).
`CCn1c2ccccc2c2cc(CN3CCN(C(=O)CC(C)C)CC3)ccc21` was tested, and the displacement was -0.3% (inactive).
In the case of `O=C(O)C1Nc2c(Cl)cc(Cl)cc2C2C=CCC12` (centres undefined), the displacement is reported as 78% (active).
In the case of `O=c1[nH]c(=S)n(-c2cccc(Cl)c2)c(O)c1/C=C1/C=CC=N1`, the displacement is reported as 10% (inactive).
With `CCOc1cc(C2Nc3ccc4ccccc4c3C3=C2CC(C)(C)CC3=O)ccc1O` (centres undefined) the displacement was 2.3% (inactive).
In the case of `Cc1ccc(C)n1-c1ccc(C(=O)O)c(Cl)c1`, the displacement is reported as 33.7% (inactive).
In the case of `CC1CCCCN1c1nnc(N)s1` (centres undefined), the displacement is reported as 0.6% (inactive).
In the case of `COC(=O)COc1ccc(/C=C2\C(=O)NC(=S)N(c3ccc(F)cc3)C2=O)cc1OC`, the displacement is reported as 2.8% (inactive).
`Cc1ccc(C)n1-c1ccc(C(=O)O)c(O)c1` was tested, and the displacement was 98.5% (active).
In the case of `O=S(=O)(Nc1ccc(F)cc1)c1ccc2c(c1)Cc1cc(S(=O)(=O)Nc3ccc(F)cc3)ccc1-2`, the displacement is reported as -0.8% (inactive).
In the case of `COc1ccc(-c2cc(C(F)(F)F)nc(-n3cc(Br)cn3)n2)cc1`, the displacement is reported as -0.2% (inactive).
In the case of `Cc1cc(C)n(Cc2ccc(C(=O)O)cc2)n1`, the displacement is reported as -8.4% (inactive).
With `Cc1ccc(C)n1Cc1ccc(C(=O)O)cc1` the displacement was 103% (active) and 21.6% (inactive).
With `COc1cccc(C2NC(=O)NC(C)=C2C(=O)OCCc2ccccc2)c1OC` (centres undefined) the displacement was -3% (inactive).
For `O=C1NC(=O)N(c2ccc(Br)cc2)C(=O)/C1=C\C=C\c1ccco1`, the displacement was -7.2% (inactive).
With `CC(C)OC(=O)c1c(NC(=O)c2cccnc2)sc2c1CCCCC2` the displacement was 80.1% (active).
`Cc1ccc(C)n1-c1ccc(SCC(=O)O)cc1` was tested, and the displacement was 100% (active).
`CCC(c1nnc(SCc2nc3ccccc3s2)n1Cc1ccccc1)N(C)C` (centres undefined) was tested, and the displacement was -2.1% (inactive).
For `O=C1NC(=S)S/C1=C/c1cc(Br)ccc1OCc1ccccc1Cl`, the displacement was 4.3% (inactive).
`CCOc1ccc(N2C(=O)NC(=O)/C(=C\c3ccc(I)o3)C2=O)cc1` was tested, and the displacement was 0.7% (inactive).
With `O=C(O)c1ccc(-n2cccc2)cc1O` the displacement was -0.2% (inactive).
With `O=[N+]([O-])c1cc(-c2nnc(-c3ccc(Br)o3)o2)cc([N+](=O)[O-])c1` the displacement was 0.4% (inactive).
With `CCN1C(=O)/C(=C\c2ccc(OCc3ccccc3Cl)cc2)SC1=S` the displacement was -2.5% (inactive).
With `O=C1N=c2ccccc2=C1c1sc(=O)n(-c2ccc(O)cc2)c1O` the displacement was -21.2% (inactive).
`CCOC(=O)c1c(NC(=O)c2cccnc2)sc2c1CCCC2` was tested, and the displacement was 6.4% (inactive).
`O=C(Nc1ccc2nc(-c3cccs3)c(-c3cccs3)nc2c1)NC1CC1` was tested, and the displacement was 2.3% (inactive).
`O=C1C=CC2=C3Oc4c(ccc5cc(O)ccc45)C(c4ccccc4C(=O)O)C3C=CC2=C1` (centres undefined) was tested, and the displacement was 60.9% (active).
With `O=C1NC(=S)N/C1=C\c1ccc(-c2cccc([N+](=O)[O-])c2)o1` the displacement was 0.3% (inactive).
`CC1=NN(c2cccc(C(=O)O)c2)C(=O)/C1=C\c1ccco1` was tested, and the displacement was 6.9% (inactive).
With `O=C(O)C1Nc2c(C(=O)N3CCCC3)cccc2C2C=CCC12` (centres undefined) the displacement was 11.2% (inactive).
For `Cc1ccc(C)n1-c1cc(C(=O)O)cc(C(=O)O)c1`, the displacement was 8.5% (inactive).
In the case of `O=c1c2ccccc2nnn1CSc1nnc(-c2cccc(S(=O)(=O)N3CCCCC3)c2)o1`, the displacement is reported as -0.1% (inactive).
`O=C1C(=O)N(CC2CCCO2)C(c2cccc([N+](=O)[O-])c2)/C1=C(/O)c1ccccc1` (centres undefined) was tested, and the displacement was -4.4% (inactive).
With `CCCN1C(=O)/C(=C2\SC(=S)N(CCC(=O)O)C2=O)c2ccccc21` the displacement was -0.7% (inactive).
With `Cc1nc(=O)c(-c2ccccc2)c(C)n1-c1ccc(O)c(C(=O)O)c1` the displacement was -3.3% (inactive).
With `CCOC(=O)c1[nH]cnc1C(=O)NCc1ccccc1` the displacement was 88.8% (active).
`CCCn1c(=N)n(CC(=O)C(C)(C)C)c2ccccc21` was tested, and the displacement was 7.1% (inactive).
For `O=c1ccc(Oc2nc(N3CCOCC3)nc(N3CCOCC3)n2)nn1-c1ccccc1`, the displacement was 6.5% (inactive).
`Cc1ccc(N2C(=O)c3ccc(C(=O)O)cc3C2=O)c(C)c1` was tested, and the displacement was 0.7% (inactive).
`CCOC(=O)c1sc2ncc([N+](=O)[O-])c(NC)c2c1N` was tested, and the displacement was -5.6% (inactive).
In the case of `CCOC(=O)C1CCN(C(=O)CSCCSCC(=O)N2CCC(C(=O)OCC)CC2)CC1`, the displacement is reported as -0.9% (inactive).
In the case of `Cc1ccc(-n2[nH]c(=O)c(/C=c3/c(C)c(C#N)c4nc5ccccc5n4c3=O)c2O)cc1C`, the displacement is reported as 83% (active).
For `COc1cccc(OCCOc2c(Cl)cc(/C=C3/SC(=S)NC3=O)cc2OC)c1`, the displacement was 0.2% (inactive).
With `Cc1ccc(-c2ccccc2)n1-c1ccc(C(=O)O)cc1` the displacement was -1.6% (inactive).
With `COc1cccc2c1NC(C(=O)O)C1CC=CC21` (centres undefined) the displacement was 47.8% (inactive).
In the case of `Cc1c(O)ccc2c1oc(=O)c1ccccc12`, the displacement is reported as 2.3% (inactive).
